Test results from PubChem BioAssay (Tox21).
Results filed as inconclusive are left out. Active and inactive are the calls of the source. Unless noted, calls follow the shape of the full dose curve.

How the values were obtained:
[1] = qHTS assay to identify small molecule agonists of the vitamin D receptor (VDR) signaling pathway - cell viability counter screen (AID 743224; active = well fitted curve in the direction sought with a large enough effect in the repeat runs; an effect the other way counts as inactive or inconclusive; also: series mostly up to about 63 µM; % is scaled to controls: 0 for no effect and ±100 for the full control effect; nearly all actives have a fitted effect of over 50% in size)
Method in brief: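 VDR-bla cells were preincubated 4 h at 37C/5% CO2, then exposed to compounds for 16 h. After the 2 h room-temperature bla FRET read, CellTiter-Glo was added to the same wells and luminescence read after 30 min.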

[2] = qHTS assay to identify small molecule agonists of the NFkB signaling pathway (AID 1159509; active = well fitted curve in the direction sought with a large enough effect in the signal ratio in the repeat runs, not every such curve was filed as active; the % refers to the signal ratio; also: series mostly up to about 61 µM; % is scaled to controls: 0 for no effect and ±100 for the full control effect)
Method in brief: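 After overnight attachment, reporter cells received test compounds, DMSO or positive controls and were incubated 5 hr at 37 C. FRET substrate was then added for 1.5 hr at room temperature before dual-emission fluorescence reading.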

[3] = qHTS assay to identify small molecule agonists of the NFkB signaling pathway - cell viability counter screen (AID 1159515); also: series mostly up to about 61 µM; % is scaled to controls: 0 for no effect and ±100 for the full control effect; nearly all actives have a fitted effect of over 55% in size
Method in brief: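 NFkB-bla ME-180 cells, 2,000/well, were plated overnight at 37 C, 5% CO2, then exposed to compounds in DMSO for 5 hr. After the bla FRET read, CellTiter-Glo was added to the same wells; luminescence was read after 30 min at room temperature.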

[4] = qHTS assay to identify small molecule agonists of the endoplasmic reticulum stress response signaling pathway (AID 1159516; active = well fitted activation curve with a large enough effect in the signal ratio in the repeat runs, not every such curve was filed as active; the % refers to the signal ratio; also: % is scaled to controls: 0 for no effect and ±100 for the full control effect)
Method in brief: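 CellSensor ESRE-bla HeLa cells, carrying a beta-lactamase reporter driven by the ER stress response element, were plated overnight and exposed to compounds for 5 hr at 37 C. Reporter activity was read as FRET substrate fluorescence after 2 hr at room temperature.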

[5] = qHTS assay to identify small molecule agonists of the endoplasmic reticulum stress response signaling pathway - cell viability counter screen (AID 1159517); also: series mostly up to about 61 µM; % is scaled to controls: 0 for no effect and ±100 for the full control effect; nearly all actives have a fitted effect of over 50% in size
Method in brief: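 Cells, HeLa ESRE-bla; density, 1,500/well; dosing, 5 hr at 37 C, 5% CO2; readout, CellTiter-Glo luminescence after 30 min RT.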

[6] = qHTS assay to identify small molecule antagonists of the retinoid-related orphan receptor gamma (ROR-gamma) signaling pathway - cell viability counter screen (AID 1159520; active = well fitted curve in the direction sought with a large enough effect in the repeat runs; an effect the other way counts as inactive or inconclusive; also: % is scaled to controls: 0 for no effect and ±100 for the full control effect; nearly all actives have a fitted effect of over 50% in size)
Method in brief: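 Cytotoxicity was read from cellular ATP (CellTiter-Glo luminescence) after 16 hr at 37 C with 1 uM doxycycline induction. The inducer was added 2 hr after compound transfer to Tet-on ROR gamma CHO cells.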

[7] = qHTS assay to identify small molecule agonists of the AP-1 signaling pathway - cell viability counter screen (AID 1159525); also: nearly all actives have a fitted effect of over 55% in size
Method in brief: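 Luminescent ATP readout (Cell Titer Glo, 30 min RT), normalised to DMSO and tetra n-octyl ammonium bromide controls. Cells were ME-180 AP-1-bla in 0.5% dialyzed FBS Opti-MEM, with a 5 h, 37 °C compound exposure.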

[8] = qHTS assay to identify small molecule agonists of the AP-1 signaling pathway (AID 1159526); also: % is scaled to controls: 0 for no effect and ±100 for the full control effect
[9] = qHTS assay to identify small molecule antagonists of the vitamin D receptor (VDR) signaling pathway - cell viability counter screen (AID 743225; active = well fitted curve in the direction sought with a large enough effect in the repeat runs; an effect the other way counts as inactive or inconclusive; also: % is scaled to controls: 0 for no effect and ±100 for the full control effect; nearly all actives have a fitted effect of over 50% in size)
Method in brief: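 Parallel cytotoxicity test: VDR-UAS-bla HEK 293T, 3 nM (final) 1-alpha,25-dihydroxyvitamin D3 with test compound, 16 h, 37C. Endpoint is CellTiter-Glo luminescence in the same wells.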

[10] = molecular target: Nuclear receptor ROR-gamma (Homo sapiens) (UniProt P51449); test: qHTS assay to identify small molecule antagonists of the retinoid-related orphan receptor gamma (ROR-gamma) signaling pathway (AID 1159521; active = well fitted curve in the direction sought with a large enough effect in the repeat runs; an effect the other way counts as inactive or inconclusive)
Method in brief: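 Decreased RORE-driven luciferase luminescence indicates antagonism. Tet-on RORγ CHO cells received compound, then 1 uM final doxycycline 2 h later; signal read after 16 h incubation.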

Oc1ccccc1F
inactive: Potency [1] | outcome [2] | outcome [3] | outcome [4] | outcome [5] | Potency [6] | outcome [7] | Potency [8]

CC(=O)OC1C2(C)CCC(C2)C1(C)C (stereo not drawn)
inactive: Potency [1] | Potency [9] | outcome [2] | outcome [3] | outcome [4] | outcome [5] | Potency [6] | outcome [7] | Potency [8]

CC(C)C(=O)OCC(C)(C)C(O)C(C)C (stereo not drawn)
inactive: Potency [1] | Potency [9] | outcome [2] | outcome [3] | outcome [4] | outcome [5] | Potency [6] | Potency [10] | Potency [8]

CC(C)OC(C)C
inactive: Potency [1] | Potency [9] | outcome [2] | outcome [3] | outcome [4] | outcome [5] | Potency [6] | Potency [10] | Potency [8]

CC(C)S
inactive: Potency [1] | outcome [2] | outcome [3] | outcome [4] | outcome [5] | Potency [6] | outcome [7] | Potency [8]

CN(C)C(=O)NC1(c2ccccc2)CCN(CCC[C@]2(c3ccc(Cl)c(Cl)c3)CCCN(C(=O)c3ccccc3)C2)CC1
inactive: Potency [1] | Potency [9] | outcome [2] | outcome [3] | outcome [4] | outcome [5] | activity, negative = cytotoxicity [6] -2.5% [at 19 µM] | activity change, negative = inhibition [10] -21% [at 19 µM] | activation [8] 11.5% [at 15.8 µM]

CC1=C(O)C(=O)OC1C (stereo not drawn)
inactive: Potency [1] | outcome [2] | outcome [3] | outcome [4] | outcome [5] | Potency [6] | outcome [7] | Potency [8]

CC/C=C\CCOC(=O)CCCCC
inactive: Potency [1] | outcome [2] | outcome [3] | outcome [4] | outcome [5] | Potency [6] | outcome [7] | Potency [8]

C=CCCC=C
inactive: outcome [2] | outcome [3] | outcome [4] | outcome [5] | Potency [6] | outcome [7]

OCCN(CCO)c1ccccc1
inactive: Potency [1] | outcome [2] | outcome [3] | outcome [4] | outcome [5] | Potency [6] | outcome [7] | Potency [8]

C=C(C)C(=O)OCCOP(=O)(O)O
inactive: Potency [1] | outcome [2] | outcome [3] | outcome [4] | outcome [5] | Potency [6] | outcome [7] | Potency [8]

Cc1nnc(SCC2=C(C(=O)O)N3C(=O)[C@@H](NC(=O)Cn4cnnn4)[C@H]3SC2)s1
inactive: outcome [2] | outcome [3] | outcome [4] | outcome [5] | Potency [6] | outcome [7] | Potency [8]

CCCCNCCCC
inactive: Potency [1] | outcome [2] | outcome [3] | outcome [4] | outcome [5] | Potency [6] | outcome [7] | Potency [8]

CCC1(C)NC(=O)NC1=O (stereo not drawn)
inactive: Potency [1] | outcome [2] | outcome [3] | outcome [4] | outcome [5] | Potency [6] | outcome [7] | Potency [8]

Cc1ncc(CO)c(CN)c1O
inactive: Potency [1] | outcome [2] | outcome [3] | outcome [4] | outcome [5] | Potency [6] | outcome [7] | Potency [8]

FC(F)(F)C(Cl)(Cl)Cl
inactive: Potency [1] | outcome [2] | outcome [3] | outcome [4] | outcome [5] | Potency [6] | outcome [7] | Potency [8]

O=C(Cl)c1cccc([N+](=O)[O-])c1
inactive: Potency [1] | outcome [2] | outcome [3] | outcome [4] | outcome [5] | Potency [6] | outcome [7] | Potency [8]

CN(C)Cc1ccccc1
inactive: Potency [1] | outcome [2] | outcome [3] | outcome [4] | outcome [5] | Potency [6] | outcome [7] | Potency [8]

CC1(C)C(=O)N(Cl)C(=O)N1Br
inactive: Potency [1] | outcome [2] | outcome [3] | outcome [4] | outcome [5] | Potency [6] | outcome [7] | Potency [8]

CCOC(=O)NCCC[Si](OCC)(OCC)OCC
inactive: Potency [1] | Potency [9] | outcome [2] | outcome [3] | outcome [4] | outcome [5] | Potency [6] | Potency [10] | Potency [8]

O=C(C(Cl)Cl)N1CCOC12CCCCC2
inactive: Potency [1] | outcome [2] | outcome [3] | outcome [4] | outcome [5] | Potency [6] | outcome [7] | Potency [8]

NCCCN1CCN(CCCN)CC1
inactive: Potency [1] | Potency [9] | outcome [2] | outcome [3] | outcome [4] | outcome [5] | Potency [6] | outcome [7] | Potency [8]

CCC(=O)Nc1ccc(O)cc1
inactive: Potency [1] | Potency [9] | outcome [2] | outcome [3] | outcome [4] | outcome [5] | Potency [6] | outcome [7] | Potency [8]

N#Cc1ccc(C(c2ccc(C#N)cc2)n2cncn2)cc1
inactive: Potency [1] | Potency [9] | outcome [2] | outcome [3] | outcome [4] | outcome [5] | Potency [6] | outcome [7] | Potency [8]

c1ccc(CN(CC2=NCCN2)c2ccccc2)cc1
inactive: Potency [1] | Potency [9] | outcome [2] | outcome [3] | outcome [4] | outcome [5] | Potency [6] | outcome [7] | Potency [8]

O=C1CCCc2ccccc21
inactive: Potency [1] | Potency [9] | outcome [2] | outcome [3] | outcome [4] | outcome [5] | Potency [6] | outcome [7] | Potency [8]

Cc1ccsc1C(=CCCN1CCC[C@@H](C(=O)O)C1)c1sccc1C
inactive: Potency [1] | Potency [9] | outcome [2] | outcome [3] | outcome [4] | outcome [5] | Potency [6] | outcome [7] | Potency [8]

CC(=O)OC(C)OC(C)=O
inactive: Potency [1] | Potency [9] | outcome [2] | outcome [3] | outcome [4] | outcome [5] | Potency [6] | outcome [7] | Potency [8]
